Measurements taken from PubChem BioAssay (NCATS).
Results filed as inconclusive are left out. Calls of active or inactive are those of the source. Unless noted, calls come from the whole dose curve; as a rule, active = well fitted curve in the direction sought with a large enough effect; inconclusive = small, poorly fitted or top-dose-only effect, or another doubt; inactive = no such curve, though single readings can be large; an effect the other way counts as inactive or inconclusive.

Assays:
[1] = Primary qHTS for inhibitors of La Crosse Virus (LACV) - induced cell death in SH-SY5Y cells (AID 1508616); conditions: SH-SY5Y LACV cytopathicity rescue, ATP luminescence, 6 d; series mostly up to 4.29 µM;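 note: top concentration of the series differs between compounds; higher means more rescue of cells from virus-induced death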
Outline: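 Cytopathicity rescue screen: compounds pinned onto SH-SY5Y cells, which are then infected with LACV (MOI 0.01) and held 6 days at 37C. Percent activity is scaled between infected DMSO control and uninfected DMSO control.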

[2] = biological target: Calcium and integrin-binding protein 1 (Homo sapiens) (UniProt Q99828); test: Primary qHTS for Identification of Calcium Integrin Binding Protein 1 (CIB1) Competitor (AID 1508620); conditions: CIB1-GST / FITC-alphaIIb peptide fluorescence polarization; series mostly up to 114 µM;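 note: GST tagged CIB1 binding a fluorescein labelled alphaIIb integrin peptide tracer; top concentration of the series differs between compounds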
Sequence of Calcium and integrin-binding protein 1 (Homo sapiens) (Q99828 whole entry, looked up): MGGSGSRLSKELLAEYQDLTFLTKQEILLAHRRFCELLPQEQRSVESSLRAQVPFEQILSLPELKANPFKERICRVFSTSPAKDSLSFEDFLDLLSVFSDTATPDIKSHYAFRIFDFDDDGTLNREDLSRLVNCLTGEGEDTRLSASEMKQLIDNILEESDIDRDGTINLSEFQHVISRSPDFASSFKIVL
Outline: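 CIB1-GST (1 uM final) and compound incubated 15 min at room temperature before adding FITC-alphaIIb peptide tracer (100 nM final). Competition for binding read by fluorescence polarization (ex 480, em 540) after another 15 min at room temperature.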

[3] = Primary qHTS for small molecule stabilizers of the endoplasmic reticulum resident proteome: Secreted ER Calcium Modulated Protein (SERCaMP) assay (AID 1508630); conditions: SH-SY5Y GLuc-SERCaMP (Gaussia luciferase released on ER calcium loss) secretion, thapsigargin, luminescence; series mostly up to 38.4 µM
Outline: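 The SH-SY5Y reporter protocol was run at 3 concentrations up to 38.3 uM (primary) or 11 concentrations (follow-up): 16 h compound, 100 nM thapsigargin for 4 h, then extracellular luciferase luminescence.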

[4] = A High-Content qHTS Against Drug Library for the Identification of Small Molecules that Inhibit DYT1 Early Onset Primary Dystonia-Associated Cell Pathology (AID 1645839; calls by dose curve; note: potency is the fitted concentration of half-maximal effect); conditions: HEK293 Flp-In EGFP-delE TorsinA, punctate imaging, 48 h; series mostly up to 46.1 µM
Outline: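 High-content imaging quantified EGFP-TorsinA mislocalization in HEK293-derived cells inducibly expressing DYT1 mutant torsinA, after 48 h exposure to compound given together with tetracycline induction. Cell count served as a toxicity channel alongside %pathology.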

Measured: Potency

O=C(NN1CCCC1)NS(=O)(=O)c1ccc(Cl)cc1
inactive: [1] | [2] | [3] | [4]

O=C(OCC1(COC(=O)c2cccnc2)CCCC(COC(=O)c2cccnc2)(COC(=O)c2cccnc2)C1O)c1cccnc1
inactive: [1] | [2] | [3]

C/C=C(/C(=C/C)c1ccc(OC(C)=O)cc1)c1ccc(OC(C)=O)cc1
inactive: [1] | [2] | [3]
active: [4] 8.91 µM

CC(=O)OCC(=O)Nc1cc(C#N)cc(NC(=O)COC(C)=O)c1Cl
inactive: [1] | [2] | [3] | [4]

CCCCCOc1ccccc1/C(=C\SC)n1ccnc1
inactive: [1] | [2] | [3]

COc1cc2c(cc1OC)CN(C(=O)[C@H](C)N[C@@H](CCc1ccccc1)C(=O)O)[C@H](C(=O)O)C2
inactive: [1] | [2] | [3] | [4]

CC(C)C(=O)Nc1cccc(C2CN3CCSC3=N2)c1 (stereo not drawn)
inactive: [1] | [2] | [3] | [4]

CCC(=O)O[C@]1(C(=O)COC)[C@@H](C)C[C@H]2[C@@H]3CCC4=CC(=O)C=C[C@]4(C)C3(F)[C@@H](O)C[C@@]21C (stereo partly drawn)
inactive: [1] | [2] | [3] | [4]

O=C(O)C1CCC1
inactive: [1] | [2] | [3] | [4]

O=[N+]([O-])c1nccn1CO[C@@H](CO)[C@H](O)CO
inactive: [1] | [2] | [3] | [4]
